Assay results as given in PubChem BioAssay (NCI).
Compounds without any hit were thinned out: in the full panel of roughly 83,000, 20% have a hit.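 Interpretation: 100, growth as untreated; towards 0, rising growth inhibition; 0, no net growth; 0 to -100, cell death. Compounds scoring below 10 were considered active.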 The source made the active and inactive calls.

How the values were obtained:
Assay in all cases: NCI-60 one-dose screen, 48 h (100 = growth as untreated, 0 = no growth, -100 = all killed)
DU-145 prostate = details: 10 µM unless noted
K-562 leukemia = details: 10 µM unless noted
MALME-3M melanoma = details: 10 µM unless noted
MDA-MB-231 breast = details: 10 µM unless noted
RXF 393 renal = details: 10 µM unless noted
SF-268 CNS = details: 10 µM unless noted
SF-295 CNS = details: 10 µM unless noted
SF-539 CNS = details: 10 µM unless noted
UACC-257 melanoma = details: 10 µM unless noted
M14 melanoma = details: 10 µM unless noted
HCT-15 colon = details: 10 µM unless noted
HT29 colon = details: 10 µM unless noted
SNB-75 CNS = details: 10 µM unless noted
U251 CNS = details: 10 µM unless noted
PC-3 prostate = details: 10 µM unless noted
SK-MEL-5 melanoma = details: 10 µM unless noted
UACC-62 melanoma = details: 10 µM unless noted
LOX IMVI melanoma = details: 10 µM
SK-MEL-28 melanoma = details: 10 µM unless noted
SNB-19 CNS = details: 10 µM unless noted

Measured: growth

O=C(O)Cc1ccccn1
inactive: DU-145 prostate 111% | K-562 leukemia 108% | MALME-3M melanoma 85.7% | MDA-MB-231 breast 116% | RXF 393 renal 133% | SF-268 CNS 100% | SF-295 CNS 114% | SF-539 CNS 109% | UACC-257 melanoma 98.6% | M14 melanoma 112% | HCT-15 colon 99.7% | HT29 colon 103% | SNB-75 CNS 103% | U251 CNS 99% | PC-3 prostate 102% | SK-MEL-5 melanoma 104% | UACC-62 melanoma 106% | LOX IMVI melanoma 113% | SK-MEL-28 melanoma 106%

NNc1ncccn1
inactive: DU-145 prostate 116% | K-562 leukemia 102% | MALME-3M melanoma 118% | MDA-MB-231 breast 100% | RXF 393 renal 120% | SF-268 CNS 103% | SF-295 CNS 108% | SF-539 CNS 105% | UACC-257 melanoma 104% | M14 melanoma 108% | HCT-15 colon 106% | HT29 colon 91.8% | SNB-75 CNS 80.2% | SNB-19 CNS 111% | PC-3 prostate 106% | SK-MEL-5 melanoma 115% | LOX IMVI melanoma 96.9% | SK-MEL-28 melanoma 106%

c1ccc2[nH]c(Cc3nc4ccccc4[nH]3)nc2c1
inactive: DU-145 prostate 109% | K-562 leukemia 126% | MALME-3M melanoma 89% | MDA-MB-231 breast 106% | RXF 393 renal 114% | SF-268 CNS 131% | SF-295 CNS 101% | SF-539 CNS 105% | UACC-257 melanoma 111% | M14 melanoma 94.3% | HCT-15 colon 107% | HT29 colon 112% | SNB-75 CNS 94.9% | U251 CNS 106% | PC-3 prostate 93.7% | SK-MEL-5 melanoma 104% | UACC-62 melanoma 105% | LOX IMVI melanoma 109% | SK-MEL-28 melanoma 94.3%

Cc1c(Cl)cccc1NC(=S)NC(=O)c1ccccc1
inactive: DU-145 prostate 111% | K-562 leukemia 79.7% | MALME-3M melanoma 89.4% | MDA-MB-231 breast 90.2% | RXF 393 renal 85.5% | SF-268 CNS 109% | SF-295 CNS 85.1% | SF-539 CNS 100% | UACC-257 melanoma 88.9% | M14 melanoma 115% | HCT-15 colon 92.6% | HT29 colon 90.3% | SNB-75 CNS 90.5% | U251 CNS 84.9% | PC-3 prostate 89.2% | SK-MEL-5 melanoma 90.1% | UACC-62 melanoma 92.7% | LOX IMVI melanoma 99.3% | SK-MEL-28 melanoma 102%

C=COC(=O)C(C)(C)C
inactive: DU-145 prostate 110% | K-562 leukemia 103% | MALME-3M melanoma 95.5% | MDA-MB-231 breast 113% | RXF 393 renal 105% | SF-268 CNS 103% | SF-295 CNS 93.1% | SF-539 CNS 102% | UACC-257 melanoma 107% | M14 melanoma 107% | HCT-15 colon 102% | SNB-75 CNS 90.4% | SNB-19 CNS 95.3% | U251 CNS 99.4% | PC-3 prostate 95.3% | SK-MEL-5 melanoma 99.9% | UACC-62 melanoma 99.9% | LOX IMVI melanoma 96.4% | SK-MEL-28 melanoma 108%

COc1ccc(C)cc1NC(=O)SC(C)C
inactive: DU-145 prostate 103% [100 µM] | K-562 leukemia 92.5% [100 µM] | MALME-3M melanoma 98.8% [100 µM] | MDA-MB-231 breast 92.1% [100 µM] | RXF 393 renal 102% [100 µM] | SF-268 CNS 97.3% [100 µM] | SF-295 CNS 105% [100 µM] | SF-539 CNS 97.6% [100 µM] | UACC-257 melanoma 98.8% [100 µM] | M14 melanoma 110% [100 µM] | HCT-15 colon 102% [100 µM] | SNB-75 CNS 82.4% [100 µM] | SNB-19 CNS 99% [100 µM] | U251 CNS 104% [100 µM] | PC-3 prostate 96.7% [100 µM] | SK-MEL-5 melanoma 96.3% [100 µM] | UACC-62 melanoma 87.5% [100 µM] | SK-MEL-28 melanoma 102% [100 µM]

CC1(C)OC(=O)CC1=O
inactive: DU-145 prostate 109% | K-562 leukemia 92.2% | MALME-3M melanoma 105% | MDA-MB-231 breast 104% | RXF 393 renal 103% | SF-268 CNS 103% | SF-295 CNS 106% | SF-539 CNS 102% | UACC-257 melanoma 89.4% | HCT-15 colon 110% | HT29 colon 93.5% | SNB-75 CNS 93.5% | SNB-19 CNS 105% | U251 CNS 83.2% | PC-3 prostate 81.5% | SK-MEL-5 melanoma 98.7% | LOX IMVI melanoma 96.9% | SK-MEL-28 melanoma 109%

OCCc1ccc(Cl)cc1
inactive: DU-145 prostate 109% | K-562 leukemia 99.9% | MALME-3M melanoma 99.5% | MDA-MB-231 breast 96.9% | RXF 393 renal 112% | SF-268 CNS 99.9% | SF-295 CNS 94.9% | SF-539 CNS 93.9% | UACC-257 melanoma 86.6% | M14 melanoma 99.2% | HCT-15 colon 102% | SNB-75 CNS 86.5% | SNB-19 CNS 96.5% | U251 CNS 92.3% | PC-3 prostate 95.5% | SK-MEL-5 melanoma 103% | LOX IMVI melanoma 100% | SK-MEL-28 melanoma 108%

OCC1OC(n2ccc3c2ncn2ncnc32)C(O)C1O (stereo unspecified)
inactive: DU-145 prostate 16.9% | K-562 leukemia 18.4% | MALME-3M melanoma 83.7% | MDA-MB-231 breast 40.9% | RXF 393 renal 38.3% | SF-268 CNS 47.4% | SF-295 CNS 43.7% | SF-539 CNS 34.3% | UACC-257 melanoma 97.7% | HCT-15 colon 26.9% | HT29 colon 14.2% | SNB-75 CNS 58.6% | SNB-19 CNS 50.3% | U251 CNS 78.6% | PC-3 prostate 14.6% | SK-MEL-5 melanoma 45.4% | UACC-62 melanoma 61.2% | LOX IMVI melanoma 12.9% | SK-MEL-28 melanoma 92.5%

NC(CO)(CO)c1ccccc1
inactive: DU-145 prostate 101% | K-562 leukemia 111% | MALME-3M melanoma 105% | MDA-MB-231 breast 111% | RXF 393 renal 101% | SF-268 CNS 97.6% | SF-295 CNS 104% | SF-539 CNS 104% | UACC-257 melanoma 96.5% | M14 melanoma 94.9% | HCT-15 colon 97.2% | SNB-75 CNS 88.7% | SNB-19 CNS 107% | U251 CNS 97.3% | PC-3 prostate 100% | SK-MEL-5 melanoma 97.9% | UACC-62 melanoma 101% | LOX IMVI melanoma 101% | SK-MEL-28 melanoma 106%

N#Cc1ccc(OC(=O)Nc2c(Cl)cc(Cl)cc2Cl)cc1
inactive: DU-145 prostate 111% | K-562 leukemia 101% | MALME-3M melanoma 95% | MDA-MB-231 breast 101% | RXF 393 renal 125% | SF-268 CNS 112% | SF-295 CNS 108% | SF-539 CNS 91.7% | UACC-257 melanoma 97.7% | M14 melanoma 112% | HCT-15 colon 107% | SNB-75 CNS 127% | SNB-19 CNS 99.5% | U251 CNS 104% | PC-3 prostate 99.5% | SK-MEL-5 melanoma 97.2% | UACC-62 melanoma 102% | SK-MEL-28 melanoma 104%

NC(=S)c1c(N)n(C2OC(CO)C(O)C2O)c2ncnc(N)c12 (stereo unspecified)
active: DU-145 prostate 4.75% | K-562 leukemia -17.2% | MALME-3M melanoma -53.4% | RXF 393 renal -69.3% | SF-268 CNS -3.78% | SF-295 CNS -0.294% | SF-539 CNS -51.2% | UACC-257 melanoma -10.2% | M14 melanoma -24.5% | HCT-15 colon 3.4% | SNB-75 CNS -8.18% | PC-3 prostate -10.1% | SK-MEL-5 melanoma -77.5% | UACC-62 melanoma -73.7% | LOX IMVI melanoma -3.22% | SK-MEL-28 melanoma -46.8%
inactive: MDA-MB-231 breast 29.7% | SNB-19 CNS 14.9% | U251 CNS 17.3%

CCC1CCC(C)NC1 (stereo unspecified)
inactive: DU-145 prostate 107% | K-562 leukemia 102% | MALME-3M melanoma 102% | MDA-MB-231 breast 120% | RXF 393 renal 107% | SF-268 CNS 102% | SF-295 CNS 92.1% | SF-539 CNS 99.7% | UACC-257 melanoma 96% | M14 melanoma 95.2% | HCT-15 colon 91.5% | SNB-75 CNS 88.6% | SNB-19 CNS 100% | U251 CNS 95.7% | PC-3 prostate 94.2% | SK-MEL-5 melanoma 98.9% | UACC-62 melanoma 99.3% | LOX IMVI melanoma 95.9% | SK-MEL-28 melanoma 102%

CC1CN(CCO)CC(C)O1 (stereo unspecified)
inactive: DU-145 prostate 107% | K-562 leukemia 98.9% | MALME-3M melanoma 99.7% | MDA-MB-231 breast 101% | RXF 393 renal 132% | SF-268 CNS 99.7% | SF-295 CNS 104% | SF-539 CNS 98.4% | UACC-257 melanoma 105% | HCT-15 colon 102% | HT29 colon 114% | SNB-75 CNS 96.5% | SNB-19 CNS 102% | U251 CNS 102% | PC-3 prostate 104% | SK-MEL-5 melanoma 102% | UACC-62 melanoma 94.1% | SK-MEL-28 melanoma 104%

O=C1C=C[C@H](O)[C@@]2(CO)O[C@@H]12
active: K-562 leukemia 4.07%
inactive: DU-145 prostate 95.6% | MALME-3M melanoma 77.7% | MDA-MB-231 breast 105% | RXF 393 renal 23.1% | SF-268 CNS 100% | SF-295 CNS 109% | SF-539 CNS 70.1% | UACC-257 melanoma 108% | HCT-15 colon 104% | HT29 colon 53.9% | SNB-75 CNS 81% | SNB-19 CNS 100% | U251 CNS 91.4% | PC-3 prostate 82.3% | SK-MEL-5 melanoma 100% | UACC-62 melanoma 65.8% | LOX IMVI melanoma 66.7% | SK-MEL-28 melanoma 42.1%

CCOS(=O)(=O)c1ccc([N+](=O)[O-])cc1
inactive: DU-145 prostate 108% | K-562 leukemia 99.2% | MALME-3M melanoma 113% | MDA-MB-231 breast 106% | RXF 393 renal 120% | SF-268 CNS 103% | SF-295 CNS 101% | SF-539 CNS 102% | UACC-257 melanoma 94.5% | HCT-15 colon 110% | HT29 colon 94% | SNB-75 CNS 87% | SNB-19 CNS 101% | U251 CNS 99.2% | PC-3 prostate 97.9% | SK-MEL-5 melanoma 102% | UACC-62 melanoma 101% | LOX IMVI melanoma 97.7% | SK-MEL-28 melanoma 107%

NC(CSSCC(N)C(=O)O)C(=O)O (stereo unspecified)
inactive: DU-145 prostate 36% | K-562 leukemia 13.8% | SF-268 CNS 28.1% | SF-295 CNS 11% | HCT-15 colon 34.5% | U251 CNS 27% | PC-3 prostate 27.3% | LOX IMVI melanoma 18.2% | SK-MEL-28 melanoma 18.5%
active: MALME-3M melanoma 4.18% | MDA-MB-231 breast 2.86% | RXF 393 renal -37.9% | SF-539 CNS -36.8% | UACC-257 melanoma 5.8% | M14 melanoma 2.4% | SNB-75 CNS -3.17% | SNB-19 CNS -6.03% | UACC-62 melanoma -19.3%
